Results reported in PubChem BioAssay AID1159506 (National Center for Advancing Translational Sciences (NCATS), 2015).
Over roughly 59,000 sequences, the read-out has its median near -0.00055; the lowest 2% begin near -2. The full list was thinned out, with the lowest values kept by preference.

Assay: Identification of proteins required for the processing of the EWS-FLI1 nascent transcript;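 further: robust z of luciferase light less the median z of siRNAs with the same seed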
Conditions: TC32 Ewing sarcoma NR0B1-luc vs CMV-luc (EWS-FLI1 target promoter against control promoter), 48 h; screened at 20 nM (by protocol)
How it was run: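 Three siRNAs per gene, each in a separate well at 20 nM, were transfected into TC32 cells bearing either reporter construct. Luminescence was measured two days on, and per-gene comparison relied on seed-corrected Z values.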

| Sequence | seed-corrected z-score |
| --- | --- |
| ACAGUUGCAACUUCCAUGC against KCND2 | -2.77 |
| UUUUCUUGCGUAUGAAUUC against ZNF302 | 0.913 |
| UAUCCUGUAAGUUGUGGGC against TEX28 | 1.15 |
| UUGCUGAACAGAUCAGUCC against ELF5 | -0.256 |
| UCGGGUGUUUUGGUCUUGC against LMOD1 | -2.52 |
| AUCUUUAGAACAUCGGUGG against SLC25A14 | -0.984 |
| UUACUUAGUCUUGUGGUGG against HIST1H2AJ | 0.917 |
| UCUGGUGGUGGUCUGAGUC against ZFP64 | -3.19 |
| UCUGUUUCCAUUGCGUUCU against FLJ41278 | -0.527 |
| UCCACUUAAACACUCCUCC against DCLRE1C | -2.25 |
| AUCUGGACCACUAUUUCUU against RSPH9 | 0.909 |
| UUAGAAGCCCGCGUGAUGU against HS6ST3 | 0.236 |
| UUUGAGUCUAGUGGGAUAG against SLC22A10 | 0.479 |
| UCUGUUGUUAGCACACGUC against NID1 | -0.891 |
| UUUGGUUGAAGGGACCCUC against OR1J2 | 0.501 |
| UUCAGGACGAUCUUGACAG against CHRDL2 | -0.237 |
| UGAAGUCGUAGAUCUCACG against PTDSS2 | -2.62 |
| UAGACAACAUCAGUGAUCC against RPS8P4 | 0.47 |
| UACUUUCAUAUGCAGGUCC against PCDH8 | -1.4 |
| UUGGUUGCAAAGGAACUCC against NAB1 | -2.58 |
| UUUUUCGACAGGAAAGUGU against C5orf60 | 0.245 |
| UAAUUGCUGAUAUUCGAGC against EPB41L3 | -0.247 |

| Sequence | seed-corrected z-score |
| --- | --- |
| UACUGAGAUAGUCAAAUUC against CYB5D1 | -0.0466 |
| AAACCUAAGAAUACAAGUU against SAR1A | 0.849 |
| CAAGUCAUGCCAGCACUGG against LOC645852 | 0.383 |
| UGACGUGUCAUUCUCAUAC against ZNF69 | -2.01 |
| UCACUUUGAACUUUCCGGC against SCP2D1 | -1.27 |
| UUUGCGGUCAGGUUUCACC against MTNR1A | -0.693 |
| UUAGUUCCAUGCCUUGCUC against ATP6V0A4 | -0.497 |
| UGGGUAUUUGAUCUUGUCG against LZTR1 | -1.37 |
| AAUGUGGUUGAGCUGAUCC against MAPK3 | -2.13 |
| UCCUGCUUCCGGAAUAUCU against PNMA2 | -2.12 |
| UCCAGAUUCAAAAUGUCUU against NKX2-3 | 0.184 |
| UCCGUUCAUAGUCUUCUCC against CSPP1 | -2.12 |
| UUCGUUGUCUCGAAGGGCU against TRAPPC2L | -2.92 |
| UUGCUUAACUACUCUGUGC against C9orf106 | -11.2 |
| UUCGAGAAAAGCAGAAUCC against PRORSD1P | -0.604 |
| UUCCUGAUUAGUAAUGUCG against RAB5B | 0.136 |
| UUGGAAUCAGUCAUGCUCA against SFTPD | 0.0218 |
| AAUGUUGACACGUCUCCUG against TOB1 | 0.235 |
| UGACAAAUCACUGUAUGUC against ZIM2 | -0.582 |
| UGAAGAGUAAGCUCAAACC against ASIC5 | -3.53 |
| UUUCCGAUAGAUUGACUGC against SMPX | 0.0624 |
| UGGUCUUAAAAUUAGAGUG against CALR3 | -2.01 |

| Sequence | seed-corrected z-score |
| --- | --- |
| UAAGAACAUAGUACAGCUC against LDB1 | -0.519 |
| UAAAUUUGUCGAGUUGCUC against CFAP99 | 0.485 |
| UGCAUGCUCAUUAAGUUCC against TUBE1 | -0.26 |
| UAUGUACUUCAGGCGCCUG against SLC35A2 | 0.271 |
| UGCAUAGACAGAUUAAGCC against SEC22A | -0.0597 |
| UUAUCUAUCACCCAAGCAG against RTN4IP1 | -0.598 |
| UUGGUAGUAGAUCAUAUGC against STXBP3 | -0.0771 |
| UAAUCAUCCCGACCAACGC against P2RY10 | -0.625 |
| UCUUAUUGAAAAUCUCAGC against NR1H4 | 0.518 |
| UUUGCUAUCUUGCUGAUGC against LINC00615 | 0.184 |
| AACCGUUCAUCCUUCGUGC against KLHL6 | -0.163 |
| AUAGACAUCUGAUCCGUUC against PGK1 | -0.0528 |
| AGCUUGGAGAGUUUAGCCC against SLC46A1 | 0.256 |
| UUCAGCAUUUGAUUCAAUC against HTRA4 | -0.127 |
| UGCUCUUUUGCUUACGUGG against GAB1 | -1.74 |
| UCUUGGAGUUCCGUCUUUG against FGF20 | -0.184 |
| UUCCGUUUAAUUUCAACUG against BRCA2 | 0.32 |
| UAACUGAAUGGCAUCCCGG against C6orf226 | 0.21 |
| UAGCUUCGAAUAAACAUCC against FAM3D | -4.22 |
| UUUAGGUAAAUGAACUCUC against ANGPTL2 | 0.169 |
| UCGCUGAUCAGCAUGACCU against ITFG2 | -0.4 |
| AAGGGAUAAGGGAUCAUCC against ST7 | -0.0379 |

| Sequence | seed-corrected z-score |
| --- | --- |
| UCUGCGACAUUCCUCAUAG against XPO1 | -0.546 |
| UUGGGAGCGAUAACACGAC against C19orf53 | -0.418 |
| AGUUCGAUUAGCUAAGGCC against SYNRG | -0.0555 |
| AUUCAUAUAGUUUUUCUCC against ZNF585B | 0.297 |
| UUUGGAAGACUGGAGCAGG against CTIF | 0.631 |
| ACACCAGUGAUUACUGUGC against FLJ44635 | -0.245 |
| UCGGUAACAAAAAUUAGUG against RNF217 | 0.42 |
| UUUGGGCUUAGCGGCUUUG against HIST1H1B | -2.05 |
| UGUUGUAGCAGAAUGAGGA against ARC | -3.81 |
| UUUGGUGCAAAGUCCAUGC against SKIV2L | -2.51 |
| UAGUGUACAAGGGUCAGGC against TSPAN17 | 0.12 |
| UGUCAUUUUUCUUCGGUUC against PWP2 | 0.885 |
| UUUUCAUCUGGUAAAAGGG against FAM13C | -1.06 |
| UGAGCUACCAUAUGCUUCA against RBMY1F | -0.266 |
| UUUAGCAACAGGUACAUUC against APBB1 | -0.4 |
| UCUGGAUUAUGGGUAGGCC against CHTOP | -1.42 |
| AUAGGAAGAACUCUGUUUG against SCHIP1 | -2.03 |
| UUGUUUAUGAGCAAGGUGG against RPL41 | -0.22 |
| UAGACAUACAUUGAACUCC against SPINK6 | 1.21 |
